Test results published in the supplement of paper PMC3545927.
Some of the results follow. How many sequences the whole screen found active is unknown.

Molecular target: furin, P09958
Experiment: furin cleavage Z-score vs untreated control; higher = more cleavage, active = 3.5 or more, inactive = 1 or less, 8 variable residues between constant flanks
How it was run: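 Reactions of 0.01 ml ran for 7.5, 15 or 30 min in 50 mM HEPES pH 7.5 with CaCl2 and NaCl, at 1:10 enzyme:substrate. In them, purified furin acted on bead-held 8-mer peptides fused to a cDNA oligonucleotide. The cleavage Z-score was obtained by lowess-adjusting log sequencing counts of released DNA against furin-free reactions and scaling by median absolute deviation.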

furin, P09958, sequence (P09958 whole entry): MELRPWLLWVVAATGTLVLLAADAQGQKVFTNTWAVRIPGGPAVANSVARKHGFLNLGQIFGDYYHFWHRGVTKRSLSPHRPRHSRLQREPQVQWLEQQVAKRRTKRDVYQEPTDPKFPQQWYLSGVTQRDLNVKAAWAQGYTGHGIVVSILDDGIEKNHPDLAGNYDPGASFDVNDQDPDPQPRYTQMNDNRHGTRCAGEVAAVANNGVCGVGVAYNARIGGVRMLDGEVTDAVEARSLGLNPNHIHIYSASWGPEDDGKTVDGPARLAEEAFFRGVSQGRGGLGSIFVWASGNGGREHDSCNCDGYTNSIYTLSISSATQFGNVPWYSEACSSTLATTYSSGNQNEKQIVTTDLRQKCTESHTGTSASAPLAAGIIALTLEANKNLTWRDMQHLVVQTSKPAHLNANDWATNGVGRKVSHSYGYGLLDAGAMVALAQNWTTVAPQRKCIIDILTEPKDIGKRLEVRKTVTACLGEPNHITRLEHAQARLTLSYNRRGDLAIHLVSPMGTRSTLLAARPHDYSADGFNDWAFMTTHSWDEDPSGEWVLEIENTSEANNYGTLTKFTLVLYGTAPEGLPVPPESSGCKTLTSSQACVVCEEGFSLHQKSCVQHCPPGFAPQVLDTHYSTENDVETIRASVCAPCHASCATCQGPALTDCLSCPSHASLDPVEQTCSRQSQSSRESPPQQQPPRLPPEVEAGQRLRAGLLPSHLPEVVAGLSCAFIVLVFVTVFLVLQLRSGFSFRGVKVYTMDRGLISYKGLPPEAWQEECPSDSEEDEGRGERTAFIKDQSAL

Sequence | furin cleavage Z-score (7.5 min) | furin cleavage Z-score (15 min) | furin cleavage Z-score (30 min)
CAEVVISTWVAGNASASA [HC125] | 0.441 (inactive) | -0.457 (inactive) | -1.26 (inactive)
CACGAEITGHAGNASASA [HC1176] | -2.29 (inactive) | -1.09 (inactive) | -4.52 (inactive)
CAEVPCHAPSAGNASASA [HC2363] | 0.635 (inactive) | 1.02 | 0.728 (inactive)
CARQGRVISVAGNASASA [FS-2168] | -2.08 (inactive) | -0.187 (inactive) | 0.163 (inactive)
CARQGRIARVAGNASASA [FS-1608] | 4.13 (active) | 2.36 | 3.61 (active)
CARPGRPARVAGNASASA [FS-1159] | -0.325 (inactive) | -0.113 (inactive) | -0.65 (inactive)
CARIERVIGAAGNASASA [FS-2212] | 0.267 (inactive) | -1.07 (inactive) | 0.338 (inactive)
CARVARERRWAGNASASA [FS-292] | 7.91 (active) | 11.7 (active) | 9.72 (active)
CAEVPCHRPWAGNASASA [HC2408] | -0.0166 (inactive) | 0.18 (inactive) | 0.457 (inactive)
CARIERVARVAGNASASA [FS-187] | 2.36 | 1.28 | 4.15 (active)
CAFCTTPCSGAGNASASA [HC1947] | 1.42 | -0.358 (inactive) | -1.43 (inactive)
CATGMTTDNLAGNASASA [HC1212] | -0.509 (inactive) | 1.51 | -0.989 (inactive)
CAHLNSTALNAGNASASA [HC371] | 1.65 | 0.509 (inactive) | 0.52 (inactive)
CAVEPVVFSQAGNASASA [HC646] | -0.426 (inactive) | 0.0995 (inactive) | -0.8 (inactive)
CASMPCSAHLAGNASASA [HC2486] | -0.177 (inactive) | 1.03 | -0.00604 (inactive)
CAQEECSQHLAGNASASA [HC1682] | -0.746 (inactive) | 0.819 (inactive) | 1.15
CARQARRVGGAGNASASA [FS-1766] | -0.614 (inactive) | -0.316 (inactive) | -0.000733 (inactive)
CARQVRGVTQAGNASASA [FS-2447] | -1.36 (inactive) | 0.0563 (inactive) | 0.556 (inactive)
CARKIRTVGNAGNASASA [FS-1726] | 5.44 (active) | 7.79 (active) | 7.77 (active)
CARKIRVNGTAGNASASA [FS-2422] | -0.334 (inactive) | 0.321 (inactive) | -1.68 (inactive)
CACVIGGAGNAGNASASA [HC445] | -1.36 (inactive) | -2.02 (inactive) | -1.24 (inactive)
CARQVRCVGNAGNASASA [FS-3045] | 3.15 | 3.4 | 5.33 (active)
CASGFVSLLAAGNASASA [HC359] | 0.181 (inactive) | 0.268 (inactive) | 0.641 (inactive)
CAVFTDNSSPAGNASASA [HC765] | -0.215 (inactive) | -0.103 (inactive) | 0.299 (inactive)
CAEPLDLPPIAGNASASA [HC1598] | 0.806 (inactive) | 1.44 | 0.441 (inactive)

Sequence | furin cleavage Z-score (7.5 min) | furin cleavage Z-score (15 min) | furin cleavage Z-score (30 min)
CAVPSTEDLVAGNASASA [HC1097] | -2.52 (inactive) | -0.505 (inactive) | 0.561 (inactive)
CARVRRANTFAGNASASA [FS-2622] | 3.44 | 5.83 (active) | 5.99 (active)
CAAVRRLVGNAGNASASA [FS-1667] | -1.38 (inactive) | -1.34 (inactive) | -1.08 (inactive)
CARVMRWNSKAGNASASA [FS-3120] | -0.31 (inactive) | 0.804 (inactive) | 2.88
CARVRRRSVQAGNASASA [FS-3175] | 0.273 (inactive) | 0.235 (inactive) | 0.754 (inactive)
CARVRRAVRIAGNASASA [FS-2107] | 2.88 | 2.85 | 5.12 (active)
CAASRQAEVIAGNASASA [HC1030] | -0.216 (inactive) | -0.538 (inactive) | -1.56 (inactive)
CARVRRLVRHAGNASASA [FS-3240] | 12.5 (active) | 11.6 (active) | 9.85 (active)
CARVRRAWVIAGNASASA [FS-3124] | 1.98 | 4.98 (active) | 7.77 (active)
CAYQATVCARAGNASASA [HC955] | 1.06 | 0.432 (inactive) | -1.24 (inactive)
CAYFVRVQGLAGNASASA [HC616] | 0.749 (inactive) | 0.0281 (inactive) | 0.654 (inactive)
CALSTGLIHLAGNASASA [HC503] | 1.35 | 0.833 (inactive) | 1.12
CAAAQGYKVLAGNASASA [HC783] | 0.259 (inactive) | 0.477 (inactive) | -0.5 (inactive)
CADPDLSDGSAGNASASA [HC1359] | -1.03 (inactive) | -0.792 (inactive) | -0.78 (inactive)
CAVVCCSMSGAGNASASA [HC2096] | -0.582 (inactive) | -1.33 (inactive) | -0.463 (inactive)
CARIRRNAKGAGNASASA [FS-1723] | 9.77 (active) | 9.21 (active) | 7.23 (active)
CARQRRAAKGAGNASASA [FS-3230] | 5.82 (active) | 8.24 (active) | 7.16 (active)
CARQRRPHGGAGNASASA [FS-2765] | -0.899 (inactive) | -0.697 (inactive) | -0.913 (inactive)
CARQRRAAGGAGNASASA [FS-2588] | 4.04 (active) | 2.03 | 3.5 (active)
CARLRRFQKGAGNASASA [FS-2714] | -0.592 (inactive) | -0.736 (inactive) | -0.569 (inactive)
CARPLRDAGGAGNASASA [FS-2357] | 0.0621 (inactive) | -0.105 (inactive) | -0.644 (inactive)
CARQKKTTGGAGNASASA [FS-3034] | -1.15 (inactive) | -0.895 (inactive) | -0.562 (inactive)
CARILRSAWGAGNASASA [FS-2684] | -1.8 (inactive) | 0.635 (inactive) | 0.838 (inactive)
CARHRRIHSGAGNASASA [FS-2945] | -0.899 (inactive) | -0.653 (inactive) | -0.511 (inactive)
CARHRRAAGGAGNASASA [FS-2144] | 5.47 (active) | 4.69 (active) | 5.6 (active)
